# High-throughput results from PubChem.
# In the library only some 17% were active in any assay of this set; here they are far more common.
# ClpP mod = qHTS Assay for Activators of ClpP. purified B. subtilis ClpP, FRET peptide cleavage, 20 min. ATP-dependent Clp protease proteolytic subunit (Bacillus subtilis (strain 168)), P80244. actives 1.9% (n = 340,000). AID 651965, 2013. Potency, µM (doses to about 57.5 µM); active = well fitted falling curve with a large enough effect; inconclusive = small, poorly fitted or top-dose-only effect; inactive = no such curve, though single readings can be large or run the other way; note: the source files actives as falling curves though it sought activators and does not explain the sign; nearly all actives have a fitted effect of over 65% in size
#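 FRET quenching reversal measured ClpP activation: 10 microg/mL B. subtilis ClpP at pH 8 with the FRET-FV decapeptide, read at 430 nm after 320 nm excitation. The 20-min minus 0-min signal was scaled between DMSO/no-enzyme wells and ADEP (5.8 microM final).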
# TDP1 inh = qHTS Assay for Inhibitors of Tyrosyl-DNA Phosphodiesterase (TDP1); recombinant TDP1, AlphaScreen DNA substrate cleavage; actives 0.28% (n = 350,000); AID 485290, 2010; Potency, µM (titrated, usually from 130 µM), usual class: inhibitors; Tyrosyl-DNA phosphodiesterase 1 (Homo sapiens), Q9NUW8; note: nearly all actives have a fitted effect of over 40% in size
#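 Compounds were preincubated with Tdp1 (1 nM final) for 15 min at room temperature before substrate (15 nM final) started a 5 min reaction; beads (10 ug/ml final) were then added for 10 min before AlphaScreen detection.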
# DT40 TDP1 CPT = qHTS for Inhibitors of human tyrosyl-DNA phosphodiesterase 1 (TDP1): qHTS in cells in presence of CPT | chicken DT40 Tdp1-/-;hTDP1 cells + 20 nM CPT, ATP luminescence, 48 h | Potency, µM (titrated, usually from 46.2 µM), actives largely listed as inhibitors | actives 12% (n = 420,000); note: nearly all actives have a fitted effect of over 55% in size
#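 Cell growth measured by CellTiter-Glo luminescence after a minimum 48 h, 37 C compound exposure with 20 nM CPT in Tdp1-knockout DT40 cells stably expressing hTDP1, seeded 400/well; qHTS titration format.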
# TDP1 cell noCPT = qHTS for Inhibitors of human tyrosyl-DNA phosphodiesterase 1 (TDP1): qHTS in cells in absence of CPT. actives 15% (n = 420,000). DT40 Tdp1-/- hTDP1 cells, no CPT, ATP luminescence, 48 h. Potency, µM (top dose mostly 46.2 µM), actives largely listed as inhibitors; note: nearly all actives have a fitted effect of over 55% in size
#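 Chicken DT40 Tdp1-/- cells stably complemented with human TDP1 were seeded at 400 cells/well with DMSO in place of 20 nM camptothecin. After compound pinning, cells grew at least 48 hr at 37 °C; viability read by CellTiter-Glo luminescence.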
# Hits are given with their value; – = inactive; ? = inconclusive; · = not tested or not shown; ! = not active in a repeat; [ ] = another dose, or the depositor's remark. Unless noted, calls come from the whole dose curve; as a rule, active = well fitted curve in the direction sought with a large enough effect; inconclusive = small, poorly fitted or top-dose-only effect, or another doubt; inactive = no such curve, though single readings can be large; an effect the other way counts as inactive or inconclusive.
SMILES,ClpP mod,TDP1 inh,DT40 TDP1 CPT,TDP1 cell noCPT
CN(C)c1ccc(-c2nnn(Cc3ccccc3Br)n2)cc1,28µM,–,–,?
Cc1ccc(-c2cc(C(=O)OCC(=O)c3ccccc3)c3cccc(Cl)c3n2)cc1,?,·,?,6.51µM
CN1CCCC(OC(=O)c2ccccc2Br)C1 (centres undefined),–,–,–,–
CCC(CO)Nc1ncnc2c1cnn2-c1ccc(C)cc1 (centres undefined),28µM,–,–,–
O=S(=O)(NCC[C@@H]1CC[C@H](NS(=O)(=O)c2cccc(F)c2)[C@@H](CO)O1)c1cccc(F)c1,–,·,–,?
COc1cc2cc3c(N)c(C(=O)NCc4ccco4)sc3nc2cc1OC,–,–,23µM,15µM
CCOc1ccc(-c2nonc2NC(=O)c2oc3c(C)c(C)ccc3c2C)cc1OCC,–,–,15µM,16µM
CCN(CC)c1ccc(NC(=O)CCS(=O)(=O)c2ccc3c(c2)oc(=O)n3C)c(C)c1,–,–,?,–
Cc1nc(-c2ccccc2)sc1-c1ccc(SCC(=O)Nc2ccccc2)nn1,?,–,?,23.1µM
COc1cccc(C(=O)NCC(c2ccc(N(C)C)cc2)N2CCc3ccccc32)c1 (centres undefined),–,–,8.2µM,?
Cc1cc(C)c2ccccc2n1,–,·,–,–
NC(c1csc(Nc2nccc(C(F)(F)F)n2)n1)C1CCCCC1 (centres undefined),–,·,?,12µM
O=c1cc(-c2ccc(Cl)cc2)[nH]c2ccccc12,–,–,4.1µM,6.5µM
CCC1C(=O)NCCN1Cc1ccc2c(c1)CN(Cc1cccc(OC)c1OC)CCO2 (centres undefined),·,·,0.73µM,–
O=[N+]([O-])c1ccc(Oc2cccc(C(F)(F)F)c2)nc1,–,·,13µM,?
CCc1[nH]c(=O)[nH]c1C(C)S(=O)(=O)c1ccc(C)cc1 (centres undefined),·,–,?,?
CCC1(C)Cc2ccccc2-c2nc(NN)[nH]c(=O)c21 (centres undefined),–,·,–,–
Ic1ccc(/C=C2\C=Cc3ccccc32)cc1,–,·,?,?
CCc1ccc(N(C)S(=O)(=O)c2ccc3[nH]cc(C(=O)NCC4CCCO4)c(=O)c3c2)cc1 (centres undefined),–,–,?,15µM
COC(=O)c1ccc(S(=O)(=O)NCCSc2nnc3c4ccccc4n(C)c3n2)cc1,–,–,?,14.6µM
COc1ccc(Oc2ccccc2C=O)cc1,–,–,11.6µM,5.8µM
COC(=O)Nc1sc2c(c1C(=O)NCc1ccco1)CCCC2,–,–,–,–
Cc1ccc(-n2nnnc2Sc2nc([N+](=O)[O-])nn2C)cc1,–,–,?,?
CCC(CO)NC(=O)C(=O)Nc1c2c(nn1-c1ccc(F)cc1)CSC2 (centres undefined),–,–,–,–
COc1cc2cnc(-c3ccccc3)c(C(=O)c3ccc(F)cc3)c2cc1OC,–,–,18µM,23µM
SMILES,ClpP mod,TDP1 inh,DT40 TDP1 CPT,TDP1 cell noCPT
CCN(C(=O)CSc1ccc2ccccc2n1)C1CCCCC1,–,–,?,?
COc1cccc(-c2cncnc2Nc2ccccc2)c1,·,·,–,?
CCOC(=O)c1c(S(=O)(=O)N2CCC(C(=O)Nc3ccc(C)c(Cl)c3)CC2)c(C)n(C)c1C,–,–,–,–
Cc1ccc2cccc(NC(=O)c3cccc4c(Cl)cccc34)c2n1,–,–,·,·
Cc1cc(C)cc(NC(=O)COc2coc(CN3CCc4ccccc43)cc2=O)c1,–,–,?,?
COc1ccccc1C(=O)Nc1ccc2c(c1)nc1n2CCN(C2CCCCC2)C1,–,–,15µM,23µM
COc1ccc(NC(=O)COc2cccc(C(F)(F)F)c2)cn1,–,–,–,?
CCOc1ccc(N2C(=O)/C(=C\c3ccc(OC)c(O)c3)S(=O)(=O)C2c2cccc([N+](=O)[O-])c2)cc1 (centres undefined),–,–,–,?
CCN(C(=O)CCc1nnc2ccc(NCc3ccco3)nn12)c1ccccc1,–,–,–,–
COC(=O)[C@@H](Cc1c[nH]c2ccccc12)NC(=O)c1cc(=O)[nH]c2ccccc12,·,–,–,–
CN1c2ccccc2C(C)(C)C12CC(c1cccc(S(=O)(=O)N3CCCC3)c1)=NO2 (centres undefined),–,–,?,16µM
COC(=O)c1ccc(OCCOCCOc2cccc3ccc(C)nc23)cc1,–,–,?,23µM
CCc1cccc(NS(=O)(=O)c2csc(C(N)=O)c2)c1,–,·,–,15µM
COc1ccc(-c2cc(C(C)=O)c(C)n2CCC(=O)NCc2ccc(F)cc2)cc1,–,–,?,?
